Data reported in the supplement of paper PMC9135407.
“And” between values parts separate entries of the source, which are not always exact repeats. Equal entries are not always repeated. Structures can show the parent of a compound that is named as a salt. The campaign covered roughly 5,800 compounds. About 620 (11%) showed activity. The sample holds actives, similar compounds and a random draw of the others, so the mix is not that of the screen. Unmarked numbers belong to inactive results.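 How the source made its calls: active = score above a cut-off or among the top three wells of a plate; in these data no inactive exceeds 0.85.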

System: primary human hepatic stellate cells (donor 1)
Experiment: scaled lipid accumulation score (0 = DMSO-like, 1 = nortriptyline-like); higher = stronger HSC inactivation (lipid re-accumulation), active = hit call of the paper
Settings: 48 h
Method: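 Primary lipid accumulation screen in primary human hepatic stellate cell myofibroblasts (donor 1, passage 8) in 384-well plates. 100 nL of library compound was pin-transferred into 30 µL medium in duplicate, and cells were treated for 48 h. The 'Scaled' score combines distance from plate baseline, toxicity and reproducibility penalties, and is normalised to nortriptyline (positive) and DMSO (negative) controls on each plate. A hit is defined as scaled >0.85 or among the top 3 wells per plate.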

[1] = library stock concentration: 80 uM
[2] = library stock concentration: 400 uM
[3] = library stock concentration: 2 mM
[4] = library stock concentration: 10 mM
[5] = library stock concentration: 1 mM
[6] = library stock concentration: 3.33 mM

For `COC(=O)/C=C/C(=O)N(O)CCCCNCc1ccc(COC(=O)Nc2cccc3ccccc23)cc1` [Methylstat], the “scaled lipid accumulation score” value [1] was no more than 0, the “scaled lipid accumulation score” value [2] was no more than 0 and the “scaled lipid accumulation score” value [3] was no more than 0. For the same compound, the “scaled lipid accumulation score” value [4] was 0.26.
`CCCCC[C@H](O)/C=C/[C@H]1[C@H](O)CC(=O)[C@@H]1CCCCCCCCC(=O)O` [1a,1b-dihomo Prostaglandin E1] was tested, and the “scaled lipid accumulation score” value [5] was no more than 0.
For `CC1=C(/C=C/C(C)=C/C=C/C(C)=C/C=C/C=C(C)/C=C/C=C(C)/C=C/C2=C(C)CCCC2(C)C)C(C)(C)CCC1` [Beta Carotene], the “scaled lipid accumulation score” value [6] was no more than 0 and the “scaled lipid accumulation score” value [4] was no more than 0.
`CC1=C(/C=C/C(C)=C/C=C/C(C)=C/C=C/C=C(C)/C=C/C=C(C)/C=C/C2=C(C)C(=O)[C@@H](O)CC2(C)C)C(C)(C)C[C@H](O)C1=O` [Astaxanthin] was tested, and the “scaled lipid accumulation score” value [4] was no more than 0.
With `CC1=C(/C=C/C(C)=C/C=C/C(C)=C/C=C/C=C(C)/C=C/C=C(C)/C=C/C2=C(C)C(=O)CCC2(C)C)C(C)(C)CCC1=O` [Canthaxanthin] the “scaled lipid accumulation score” value (library stock concentration: 3.5 mM) was 1.25 (active).
In the case of `CC(=O)N1CCCC1C(=O)O` (stereo unspecified) [N-acetylproline], the “scaled lipid accumulation score” value [4] is reported as no more than 0.
With `C[C@]12C=CC(=O)C=C1CC[C@@H]1[C@@H]2[C@@H](O)C[C@@]2(C)[C@H]1CC[C@]2(O)C(=O)COC(=O)CCC(=O)O` the “scaled lipid accumulation score” value [4] was no more than 0.
In the case of `O=C(CCc1ccc(O)cc1)c1c(O)cc(O)cc1O[C@@H]1O[C@H](CO)[C@@H](O)[C@H](O)[C@H]1O` [Phlorizin], the “scaled lipid accumulation score” value [6] is reported as no more than 0 and the “scaled lipid accumulation score” value [4] is reported as no more than 0.
With `CCCCC/C=C\C=C1\C(=O)CC[C@@H]1C/C=C\CCCC(=O)O` the “scaled lipid accumulation score” value [5] was no more than 0.
With `CC[P](CC)(CC)=[Au][S][C@@H]1O[C@H](COC(C)=O)[C@@H](OC(C)=O)[C@H](OC(C)=O)[C@H]1OC(C)=O` [Auranofin] the “scaled lipid accumulation score” value (library stock concentration: 2.9 mM) was 0.86 (active).
`CC(=O)OC[C@H]1O[C@@H]([S-])[C@H](OC(C)=O)[C@@H](OC(C)=O)[C@@H]1OC(C)=O.CCP(CC)CC.[Au+]` [Auranofin] was tested, and the “scaled lipid accumulation score” value [4] was 0.439.
`CC[C@@H](CO)Nc1nc(NCc2ccc(-c3ccccn3)cc2)c2ncn(C(C)C)c2n1` [CR8, (S)-Isomer] was tested, and the “scaled lipid accumulation score” value [6] was no more than 0.
`CSc1nc(N)c2ncn([C@@H]3O[C@H](COP(=O)(O)OP(=O)(O)OP(=O)(O)O)[C@H](O)C3O)c2n1` (stereo partly specified) [2-Methylthioadenosine triphosphate tetrasodium] was tested, and the “scaled lipid accumulation score” value [4] was no more than 0.
For `CS(=O)(=O)c1ccc(-n2nc(C(F)(F)F)cc2-c2ccc(F)cc2)cc1`, the “scaled lipid accumulation score” value [4] was no more than -0.055.
For `CCC(=O)Nc1ccc2ncnc(Nc3cccc(Br)c3)c2c1`, the “scaled lipid accumulation score” value [6] was no more than 0.
With `Cc1cc(Nc2ncnc3ccc(-c4ccc(CNCCS(C)(=O)=O)o4)cc23)ccc1Oc1ccn2ncnc2c1` [HER2-Inhibitor-1] [listing 1 of 2 here] the “scaled lipid accumulation score” value [4] was 0.977 (active).
With `C[C@@H]1COC(Nc2ccc3ncnc(Nc4ccc(OCc5nccs5)c(Cl)c4)c3c2)=N1` [Varlitinib] the “scaled lipid accumulation score” value [6] was 0.382 and the “scaled lipid accumulation score” value [4] was 0.594.
`CC(C)(O)CC(=O)NCCn1ccc2ncnc(Nc3ccc(Oc4cccc(C(F)(F)F)c4)c(Cl)c3)c21` was tested, and the “scaled lipid accumulation score” value [6] was no more than 0 and the “scaled lipid accumulation score” value [4] was 0.302.
With `CS(=O)(=O)CCNCc1ccc(-c2ccc3ncnc(Nc4ccc(OCc5cccc(F)c5)c(Cl)c4)c3c2)o1` [listing 1 of 2 here] the “scaled lipid accumulation score” value [1] was no more than 0, the “scaled lipid accumulation score” value [2] was ≤ 0 and 0.144 and the “scaled lipid accumulation score” value [3] was 0.42. For the same compound, the “scaled lipid accumulation score” value [4] was 0.429.
For `CS(=O)(=O)CCNCc1nc(-c2ccc3ncnc(Nc4ccc(OCc5cccc(F)c5)c(Cl)c4)c3c2)cs1.Cl.Cl`, the “scaled lipid accumulation score” value [4] was 1.38 (active).
For `Cc1cc(Nc2ncnc3ccc(-c4ccc(CNCCS(C)(=O)=O)o4)cc23)ccc1Oc1ccn2ncnc2c1` [HER2-Inhibitor-1] [listing 2 of 2 here], the “scaled lipid accumulation score” value [6] was 0.203.
With `Cc1ccc(CNc2ncnc3ccc(-c4ccc(CO)o4)cc23)o1` the “scaled lipid accumulation score” value [6] was no more than -0.009 and the “scaled lipid accumulation score” value [4] was no more than 0.
With `C=CC(=O)Nc1ccc2ncnc(Nc3ccc(OCc4cccc(F)c4)c(Cl)c3)c2c1` the “scaled lipid accumulation score” value [1] was no more than -0.016, the “scaled lipid accumulation score” value [2] was no more than -0.016 and the “scaled lipid accumulation score” value [3] was no more than -0.016. For the same compound, the “scaled lipid accumulation score” value [6] was 0.132 and the “scaled lipid accumulation score” value [4] was 0.378 and 0.75.
`CS(=O)(=O)CCNCc1ccc(-c2ccc3ncnc(Nc4ccc(OCc5cccc(F)c5)c(Cl)c4)c3c2)o1` [listing 2 of 2 here] was tested, and the “scaled lipid accumulation score” value [3] was 1.7 (active).
For `CC(C)CCCCCCC/C=C/C(=O)O` [trans-.DELTA.2-11-methyl-Dodecenoic Acid], the “scaled lipid accumulation score” value [5] was no more than 0.
For `CC(C)=CCC/C(C)=C/CC/C(C)=C/CSCC(=O)O` [Farnesylthioacetic acid], the “scaled lipid accumulation score” value [5] was no more than -0.021.
For `CC(C)=CCC/C(C)=C/CC/C(C)=C/CSCC(=O)O` [S-Farnesyl Thioacetic Acid], the “scaled lipid accumulation score” value [5] was 0.018.
`CCCCCCCCCC(=O)NC(CN1CCOCC1)C(O)c1ccccc1` (stereo unspecified) [PDMP (hydrochloride)] was tested, and the “scaled lipid accumulation score” value [5] was no more than 0.
In the case of `C1CCN2C[C@@H]3C[C@@H](CN4CCCC[C@@H]34)[C@H]2C1` [Sparteine (-)], the “scaled lipid accumulation score” value is reported as no more than 0.
In the case of `C1CCN2C[C@@H]3C[C@@H](CN4CCCC[C@@H]34)[C@H]2C1` [Sparteine sulfate], the “scaled lipid accumulation score” value (library stock concentration: 6 mM) is reported as no more than -0.001 and the “scaled lipid accumulation score” value [4] is reported as 0.072.
With `CCCCC[C@H](O)/C=C/[C@H]1[C@H](O)CC(=O)[C@@H]1C/C=C\CCCC(=O)O` [Dinoprostone] the “scaled lipid accumulation score” value (library stock concentration: 5.7 mM) was no more than -0.006.
With `CCCCC[C@H](O)/C=C/[C@H]1[C@H](O)CC(=O)[C@@H]1C/C=C\CCCC(=O)O` [Prostaglandin E2] the “scaled lipid accumulation score” value [5] was no more than 0 and the “scaled lipid accumulation score” value [4] was no more than -0.001.
For `CCCCC[C@H](O)/C=C/[C@H]1[C@H](O)CC(=O)[C@@H]1C/C=C\CCCC(=O)O` [Prostaglandin  E2], the “scaled lipid accumulation score” value [5] was no more than -0.021.
In the case of `Cc1ccc2c(c1)C(=O)C1(O)CCN(c3ccccc3)C1=N2` (single isomer, unassigned; (-)) [(-)-Blebbistatin], the “scaled lipid accumulation score” value [1] is reported as no more than -0.001, the “scaled lipid accumulation score” value [2] is reported as no more than -0.001 and the “scaled lipid accumulation score” value [5] is reported as no more than 0. The “scaled lipid accumulation score” value [3] was no more than -0.001, the “scaled lipid accumulation score” value [6] was no more than -0.009 and the “scaled lipid accumulation score” value [4] was 0.264.
`CCCCC/C=C\C/C=C\CC/C=C\CCCC(=O)OC` [Pinolenic Acid methyl ester] was tested, and the “scaled lipid accumulation score” value [5] was no more than 0.
With `CC(C)(C)c1cnc(CSc2cnc(NC(=O)C3CCNCC3)s2)o1` the “scaled lipid accumulation score” value [1] was 0.373, the “scaled lipid accumulation score” value [2] was 0.262 and 0.17 and the “scaled lipid accumulation score” value [3] was 0.414 and 0.498. For the same compound, the “scaled lipid accumulation score” value [6] was 0.468 and the “scaled lipid accumulation score” value [4] was 0.32 and 0.42 and 0.56.
With `CN([C@@H](Cc1ccc(OS(=O)(=O)c2cccc3cnccc23)cc1)C(=O)N1CCN(c2ccccc2)CC1)S(=O)(=O)c1cccc2cnccc12` the “scaled lipid accumulation score” value [1] was no more than 0, the “scaled lipid accumulation score” value [2] was no more than 0 and the “scaled lipid accumulation score” value [3] was no more than 0. For the same compound, the “scaled lipid accumulation score” value [4] was 0.021.
In the case of `COC(=O)C1=CO[C@@H](C)[C@H]2CN3CCc4c([nH]c5ccccc45)[C@@H]3C[C@H]12` [Ajmalicine hydrochloride], the “scaled lipid accumulation score” value is reported as 0.17.
For `CCCCc1nn(-c2ccccc2C(F)(F)F)c(=O)n1Cc1ccc(-c2ccccc2S(=O)(=O)NC(=O)c2sccc2C)cc1`, the “scaled lipid accumulation score” value [4] was no more than -0.001.
With `c1ccc2c(-c3cnn4cc(-c5ccc(N6CCNCC6)cc5)cnc34)ccnc2c1` the “scaled lipid accumulation score” value [1] was 0.107, the “scaled lipid accumulation score” value [2] was no more than -0.009 and the “scaled lipid accumulation score” value [3] was 0.656. The “scaled lipid accumulation score” value [4] was 0.103.
`CCCCCC(=O)CC[C@@H]1[C@@H](C/C=C\CCCC(=O)O)[C@@H](O)C[C@H]1O` [13,14-dihydro-15-keto Prostaglandin F2.alpha.] was tested, and the “scaled lipid accumulation score” value [5] was no more than 0.
For `NC(=O)c1cccc(-c2cc(Nc3ccc(OC(F)(F)F)cc3)ncn2)c1`, the “scaled lipid accumulation score” value [1] was no more than 0, the “scaled lipid accumulation score” value [2] was no more than 0 and the “scaled lipid accumulation score” value [3] was 0.03. The “scaled lipid accumulation score” value [6] was no more than 0 and the “scaled lipid accumulation score” value [4] was ≤ 0 and 0.198.
In the case of `CCCCCCCCCCCCC(O)C(=O)O` (stereo unspecified) [2-Hydroxymyristic Acid], the “scaled lipid accumulation score” value [5] is reported as no more than 0.
`CCCCCCCCCCCCC(O)C(=O)O` (stereo unspecified) [2-Hydroxymyristic acid] was tested, and the “scaled lipid accumulation score” value [5] was 0.03.
In the case of `CC1=CC(=O)c2ccccc2C1=O` [Menadione] [listing 1 of 2 here], the “scaled lipid accumulation score” value is reported as 0.873 (active).
`COC1=C(OC)C(=O)c2ccccc2C1=O` [2,3-Dimethoxy-1,4-naphthoquinone] was tested, and the “scaled lipid accumulation score” value [4] was 0.634.
With `CC1=CC(=O)c2ccccc2C1=O` [Menadione] [listing 2 of 2 here] the “scaled lipid accumulation score” value [6] was no more than 0, the “scaled lipid accumulation score” value [4] was 0.707 and ≤ 0 and the “scaled lipid accumulation score” value (library stock concentration: 11.6 mM) was 0.594.
In the case of `O=C1NC(=O)/C(=C/c2ccc3nccnc3c2)S1`, the “scaled lipid accumulation score” value [1] is reported as no more than -0.016, the “scaled lipid accumulation score” value [2] is reported as no more than -0.016 and the “scaled lipid accumulation score” value [3] is reported as no more than -0.016. The “scaled lipid accumulation score” value [4] was no more than -0.016.
With `COc1cc(CNC(=O)CCCC/C=C/C(C)C)ccc1O` [Capsaicin] the “scaled lipid accumulation score” value was no more than 0, the “scaled lipid accumulation score” value [5] was no more than 0 and the “scaled lipid accumulation score” value [4] was no more than 0.
With `COc1cc(CNC(=O)CCCC/C=C/C(C)C)ccc1O` [E-capsaicin] the “scaled lipid accumulation score” value [4] was no more than 0.
For `COc1cc(CNC(=O)CCCC/C=C/C(C)C)ccc1O` [E-Capsaicin], the “scaled lipid accumulation score” value (library stock concentration: 16.4 mM) was 0.112.
For `COc1cc(CNC(=O)CCCC/C=C/C(C)C)ccc1O` [(E)-Capsaicin], the “scaled lipid accumulation score” value [4] was no more than 0.
With `COc1c(C)c2c(c(O)c1C/C=C(\C)CCC(=O)OCCN1CCOCC1)C(=O)OC2` [Mycophenolate Mofetil] the “scaled lipid accumulation score” value [6] was no more than 0 and the “scaled lipid accumulation score” value [4] was no more than 0.
For `CC(C)c1cccc(C(C)C)c1N1C(=O)c2ccc(O)cc2C1=O`, the “scaled lipid accumulation score” value [4] was 0.259.
In the case of `CN(C)CC(C)(C)CNc1nn2c(-c3ccccc3)nnc2cc1C1CCC1`, the “scaled lipid accumulation score” value [2] is reported as no more than -0.005, the “scaled lipid accumulation score” value [3] is reported as no more than -0.005 and the “scaled lipid accumulation score” value [4] is reported as 0.159.
